# Assay outcomes: PubChem, National Center for Advancing Translational Sciences (NCATS)
# Only some compounds are listed: those with a hit (about 12% of all), similar ones and a draw of the others.
# G9a inh = qHTS Assay for Inhibitors of Histone Lysine Methyltransferase G9a | 350,000 tested, 8.8% active | AID 504332, 2011 | G9a H3K9 monomethylation, AlphaScreen, 2 h | Potency, µM (titrated, usually from 102 µM), without a hit: at the highest dose activity, negative = inhibition, hits mostly inhibitors | Histone-lysine N-methyltransferase EHMT2 (Homo sapiens), Q96KQ7; further: on the % scale 0 is the no-effect control and ±100 the full control effect; nearly all actives have a fitted effect of over 75% in size
#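 Chemiluminescent proximity detection of H3K9 monomethylation, read after 10 min bead incubation in the dark. Reaction: 20 nM G9a, 500 nM biotin-H3K9 peptide, 20 uM SAM cofactor, 2 h, room temperature, following 15 min enzyme-compound preincubation.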
# HP1b chromo inh = HTS for Inhibitors of HP1-beta Chromodomain Interactions with Methylated Histone Tails; Potency, µM (series often up to 114 µM), without a hit: at the top dose activity change, negative = inhibition, usual class: inhibitors; 390,000 tested, 0.56% active; Chromobox protein homolog 1 (Homo sapiens), P83916; AlphaScreen HP1-beta / biotin-H3K9me3 peptide binding; further: nearly all actives have a fitted effect of over 70% in size
#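 Compound inhibition of the preformed complex between 50 nM HP1-beta and 50 nM biotinylated H3K9me3 peptide was read by AlphaScreen. Buffer was PBS pH 7.4 with 0.01% Tween-20. Incubations ran 30 min at room temperature, with 10 ug/mL donor/acceptor beads.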
# Sfp inh = qHTS Assay for Inhibitors of Bacillus subtilis Sfp phosphopantetheinyl transferase (PPTase); Potency, µM, inactives show largest response in the series, negative = inhibition, hits mostly inhibitors; 310,000 tested, 3.5% active; Biochemical Sfp PPTase activity, qHTS; 4'-phosphopantetheinyl transferase ffp (Bacillus subtilis), Q9F4F7;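 further: the enzyme is Sfp with the accession as filed and its product quenches rhodamine fluorescence; 0% = enzyme reaction without inhibitor and -100% = no enzyme wells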
#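 Buffer: 50 mM Hepes-Na pH 7.6, 10 mM MgCl2, 0.01% Nonidet P-40, 0.01% BSA. Enzyme 15 nM, pre-exposed to compound 15 min; substrates then added and fluorescence change tracked over 30 min.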
# JMJD2A Tudor = qHTS Assay for Inhibitors of JMJD2A-Tudor Domain; AlphaScreen JMJD2A-Tudor / H3K4me3 peptide binding; Potency, µM (top dose mostly 114 µM), for inactives: at the top dose activity change, negative = inhibition, usual class: inhibitors; 390,000 tested, 4.4% active; further: on the % scale 0 is the no-effect control and ±100 the full control effect; nearly all actives have a fitted effect of over 50% in size
# Target sequence (O75164 whole entry, looked up, the tested form may be a part): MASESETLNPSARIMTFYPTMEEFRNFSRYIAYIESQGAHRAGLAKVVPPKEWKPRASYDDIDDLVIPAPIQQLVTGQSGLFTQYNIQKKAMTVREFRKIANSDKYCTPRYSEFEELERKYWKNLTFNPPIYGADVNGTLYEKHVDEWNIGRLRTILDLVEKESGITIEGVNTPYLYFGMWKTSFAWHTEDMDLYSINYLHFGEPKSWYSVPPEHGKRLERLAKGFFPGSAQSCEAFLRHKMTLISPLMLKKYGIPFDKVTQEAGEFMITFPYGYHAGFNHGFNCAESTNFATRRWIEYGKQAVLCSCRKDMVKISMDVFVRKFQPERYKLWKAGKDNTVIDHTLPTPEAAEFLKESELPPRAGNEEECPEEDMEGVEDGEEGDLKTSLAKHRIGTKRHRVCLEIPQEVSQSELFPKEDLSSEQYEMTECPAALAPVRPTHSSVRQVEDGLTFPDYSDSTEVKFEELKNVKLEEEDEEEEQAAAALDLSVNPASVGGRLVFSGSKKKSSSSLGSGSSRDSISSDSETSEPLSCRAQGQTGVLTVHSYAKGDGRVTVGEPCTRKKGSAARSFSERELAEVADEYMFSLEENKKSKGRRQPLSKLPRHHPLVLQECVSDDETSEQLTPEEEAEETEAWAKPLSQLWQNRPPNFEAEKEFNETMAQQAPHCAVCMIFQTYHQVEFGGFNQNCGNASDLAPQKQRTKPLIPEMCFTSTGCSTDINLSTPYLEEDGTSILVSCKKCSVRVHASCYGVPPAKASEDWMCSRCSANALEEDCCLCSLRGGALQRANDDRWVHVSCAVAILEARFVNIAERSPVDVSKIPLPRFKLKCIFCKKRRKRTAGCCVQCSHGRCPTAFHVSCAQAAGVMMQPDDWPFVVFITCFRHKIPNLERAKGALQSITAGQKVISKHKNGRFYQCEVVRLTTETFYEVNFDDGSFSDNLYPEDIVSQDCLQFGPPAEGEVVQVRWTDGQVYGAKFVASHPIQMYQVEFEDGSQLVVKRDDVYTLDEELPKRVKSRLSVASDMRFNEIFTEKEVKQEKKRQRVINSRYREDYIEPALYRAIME
# BAZ2B block = qHTS Assay for Inhibitors of BAZ2B; Bromodomain adjacent to zinc finger domain protein 2B (Homo sapiens), Q9UIF8; AlphaScreen BAZ2B-H3K14Ac peptide displacement; Potency, µM (highest dose often 114 µM), without a hit: at the top dose activity change, negative = inhibition, actives largely listed as inhibitors; 360,000 tested, 4.4% active; AID 504333, 2011; further: on the % scale 0 is the no-effect control and ±100 the full control effect; nearly all actives have a fitted effect of over 60% in size
#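 Complex of BAZ2B and biotin-H3K14Ac (50 nM apiece) forms over 30 min at RT, then faces library compounds up to 110 uM for another 30 min; AlphaScreen beads added, 20 min dark incubation, luminescence read.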
# PLK1 PBD block = qHTS for Inhibitors of PLK1-PDB (polo-like kinase 1 - polo-box domain): Primary Screen; AID 720504, 2013; Plk1 PBD binding of FITC phosphopeptide, fluorescence polarization; 360,000 tested, 2.8% active; Serine/threonine-protein kinase PLK1 (Homo sapiens), P53350; Potency, µM, for inactives: max response, negative = inhibition, most hits filed as inhibitors; further: series mostly up to about 57 µM; on the % scale 0 is the no-effect control and ±100 the full control effect; nearly all actives have a fitted effect of over 65% in size
# The depositor's hits bear a star; ? = inconclusive; . = no result shown; ! = not active in a repeat; [ ] = another dose, or the depositor's remark. The call rests on the fitted dose curve; in most records, active means well fitted curve in the direction sought with a large enough effect; inconclusive means small, poorly fitted or top-dose-only effect, or another doubt; inactive means no such curve, though single readings can be large; an effect the other way counts as inactive or inconclusive. Potency means the concentration at half of the fitted maximal effect.
SMILES,G9a inh,HP1b chromo inh,Sfp inh,JMJD2A Tudor,BAZ2B block,PLK1 PBD block
O=C(O)COc1cccc2c1CCC=C2CCO/N=C(\c1ccccc1)c1cccnc1,.,.,-6%,.,.,.
O=C(CCN1CCN(c2ccccc2F)CC1)c1ccc(Br)cc1,3.2µM*,20%,-26%,-26%,-4%,8.4µM*
NC(Cc1cnc[nH]1)C(=O)Nc1ccc2ccccc2c1 (stereo unspecified),.,.,11%,.,.,.
COc1ccc(-c2noc(COc3ccc4c(c3)OCO4)n2)cc1OC,-9%[59 µM],13%,8%,-12%,-9%,-7%
Cc1ccc(N(CCC(=O)O)S(=O)(=O)c2ccc(C)cc2)cc1,24%[59 µM],40%,36%,9%,-6%,-2%
COCc1nnc(NC(=O)COc2ccc3c(c2)OCO3)s1,22µM*,?,56µM*,-22%,-31%,17µM*
CCCN(CCC)S(=O)(=O)c1cccc(-c2csc(C)n2)c1,277%,70%,-1%,76%,43%,-6%
Clc1ccc(/C=N/c2c(-c3ccc(Cl)cc3)nc3n2CCS3)cc1,35µM*,-31%,9%,?,?,-1%
COc1ccc(N2CCN(C(=O)c3cccc(Cn4cc(Cl)cn4)c3)CC2)cc1,18µM*,-25%,-21%,?,?,-8%
O=C(COC(=O)COc1ccc(Nc2ccccc2)cc1)NCc1ccco1,50µM*,?,-14%,56µM*,50µM*,-7%
O=S(=O)(c1cccc2c(Cl)cccc12)N1CCCNCC1,19µM*!,.,-7%,.,.,.
CC(C)NC(=O)N1CCC2(CC1)CCN(C(=O)c1cnccn1)CC2,-1%[12.7 µM],.,10%,.,.,.
NC(=S)Nc1nc2ccccc2[nH]c1=O,7.9µM*,.,?,.,?,.
CC1(C)CC(=O)C(C=NCCN2CCN(C3CC(=O)N(c4ccc(Br)cc4)C3=O)CC2)=C(O)C1 (stereo unspecified),6%[0.501 µM],-9%,12%,?,1%,27µM*
Cc1cccc2cc(CN(Cc3ccco3)C(=O)c3ccncc3)c(=O)[nH]c12,-8%[12.7 µM],34%,50µM*,-8%,2%,-5%
CC(=O)NS(=O)(=O)c1cccnc1Nc1ccc(Cl)cc1,17%[59 µM],11%,28%,-21%[11.4 µM],-3%,11µM*
CCN1C(=O)c2ccccc2S(=O)c2ccc(C(=O)N3CCN(c4cc(Cl)ccc4C)CC3)cc21 (stereo unspecified),5%[59 µM],22%,.,-16%,-25%,.
COC(=O)c1c(-c2cccc(C)c2)csc1N,?,?,-28%,?,?,-21%
COc1ccccc1N1CCN(C(=O)Cc2c(C(=O)O)[nH]c3ccc(Cl)cc23)CC1,-22%,26%,13%,-6%,-24%,-6%
CCOc1ccc(CCNC(=O)c2ccc3c(c2)nc2n3CCOC2)cc1OCC,7%[59 µM],26%[57 µM],.,5%,4%,.
CN(C)c1ccc(/C=C2\C(=N)N3C(=NC2=O)Sc2cc(S(C)(=O)=O)ccc23)cc1,?,.,12%,.,-6%,.
O=C(O)C1CCCCC1C(=O)Nc1cc(C(F)(F)F)ccc1Cl (stereo unspecified),.,16%,16%,-10%,-1%,-3%
CN(C)CCCN(C(=O)c1ccc(S(=O)(=O)N(C)C2CCCCC2)cc1)c1nc2ccc(Br)cc2s1,.,-13%,40µM*,35µM*,?,-14%
CCC(Sc1ncnc2sc3c(c12)CCCC3)C(=O)OC(C)C (stereo unspecified),164%[59 µM],104%,.,82%,178%,.
NSc1nc(N)c2nc(-c3ccccc3)c(-c3ccccc3)nc2n1,6.3µM*,2%,-17%,-31%,-24%,13µM*
SMILES,G9a inh,HP1b chromo inh,Sfp inh,JMJD2A Tudor,BAZ2B block,PLK1 PBD block
C[C@](N)(C(=O)O)c1ccc(-c2nn[nH]n2)cc1,.,.,28µM*,.,.,.
CCc1ccc(N2C(=O)N(CC(=O)C(C)(C)C)c3ccccc3S2(=O)=O)cc1,0%[59 µM],12%,.,-15%,0%,.
Cc1cccc(NC(=O)c2c(N)sc3c2CCC(C)C3)c1 (stereo unspecified),13µM*,13%,.,-27%,-3%,.
COc1c(Cl)cc(Cl)cc1CNCCO,8%,16%,18%,4%,-21%,-14%
CCOC(=O)c1c(N)sc(C(O)(C(F)(F)F)C(F)(F)F)c1-c1ccccc1,-2%,?,31%,?,-1%,27µM*
COc1ccc(Cl)c2sc(N(CCN(C)C)C(=O)c3ccc4c(c3)OCCO4)nc12,50µM*,-30%,.,?,?,7%
COc1ccccc1C(=O)Nc1nnc(S(=O)(=O)N(C)c2ccc(Cl)cc2)s1,9%[59 µM],44%,.,0%,13%,.
COc1cccc(/C=C2/Sc3ccc(C(=O)NCCN4CCCCCC4)cc3NC2=O)c1,40µM*,5%,45µM*,?,?,-3%
Cc1ccc(S(=O)(=O)N2CCN(C(=O)C3CC3C)CC2)c(C)c1 (stereo unspecified),-3%,32%,.,3%,-8%,-3%
CC(C)CN1CC2(CCN(C(=O)c3csnn3)CC2)C1,3%[12.7 µM],.,-22%,.,.,.
Cc1cc2c(cc1S(=O)(=O)N1CCC(C)CC1)OCC(=O)N2,?,-13%,.,-30%,?,.
CC(=O)Oc1ccc2c(=O)c(Oc3ccccc3)c(C)oc2c1OC(C)=O,3.2µM*,38%,?,?,-5%,-20%
COc1ccc(C)cc1Nc1n[n+](-c2ccccc2)c(-c2c(OC)ccc3ccccc23)s1,21%[2.33 µM],-16%,.,?,?,-19%
O=c1c2c3nc4ccccc4nc3n(-c3ccc4c(c3)OCCO4)c2ncn1C1CCCC1,-5%[59 µM],42%,6%,79µM*,.,-15%
CN(C)S(=O)(=O)c1cccc(-n2sc3ccccc3c2=O)c1,-128%,-12%,1.6µM*,14µM*,4.5µM*,1.2µM*
Cc1ccc(S(=O)(=O)c2nc(-c3ccc(F)cc3)oc2SCC(=O)NCC2CCCO2)cc1 (stereo unspecified),?,23%,-15%,-10%,5%,-1%
